For 15 compounds, composite z-score and composite Z-score results are on record in PubChem BioAssay.

Test [1] addresses Albumin (Bos taurus) (UniProt P02769). The test can be described thus: compounds binding labelled BSA control protein – biochemical, small-molecule microarray, Alexa647 label, 635/667 nm fluorescence, artefact control for SMM control protein annotation, profiling panel (AID 1118).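 Note: score merges 667 nm emission intensity and signal-to-noise per printed compound spot.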 The settings on record: BSA-A647 binding, fluorescence 635 nm, higher = more signal.
Test [2] is described as follows: probe aXIP binding to arrayed compounds – biochemical, NeuroSMM set, 635/667 nm fluorescence, primary screen (AID 1119).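 Note: probe is the protein aXip251-270 applied at 1 µg/mL to compound-printed slides; binding of probe to printed compounds measured as 667 nm fluorescence plus signal to noise.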 The settings on record: small-molecule microarray, higher = more signal, called active from +8 up or from −8 down.
The nature of test [3]: probe aNOTCH3 binding on compound microarray – biochemical, small-molecule microarray, 635/667 nm fluorescence, primary screen (AID 1120).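 Note: probe is a biotin-tagged antibody raised against NOTCH3 rather than NOTCH3 protein; score merges spot fluorescence near 667 nm with spot signal to noise.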 The settings on record: higher = more signal.
Test [4] can be described thus: probe aNOTCH2 binding on compound microarray – biochemical, small-molecule microarray, 635/667 nm fluorescence, primary screen (AID 1121).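 Note: score merges feature fluorescence read at 667 nm with its signal to noise.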 The settings on record: higher = more signal.
The target in test [5] is Carbonic anhydrase 2 (Homo sapiens) (UniProt P00918). Description: compounds binding carbonic anhydrase 2 – biochemical, small-molecule microarray, Alexa647-labelled CAII, profiling panel (AID 1122). The following applies: CAII-A647 binding fluorescence, higher = more signal.
Test [6] in a line: COS7 lysate on small-molecule microarray, probe aHis, 635 nm (AID 1123).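 Note: z-score combines 667nm fluorescence intensity with signal-to-noise per printed compound spot.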 The settings on record: COS7 cell lysate, fluorescence, higher = more signal.
A short description of test [7]: probe aLAP1 signal on lysate-treated microarray – cell lysate, small-molecule microarray, COS7 lysate, primary screen (AID 1124).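 Note: lysate comes from COS7 cells expressing LAP1 and is applied at 0.3 µg/mL; score merges spot fluorescence near 667 nm with signal-to-noise over triplicate slides.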 The following applies: probe aLAP1, fluorescence, higher = more signal.
Test [8] deals with Sam68 (KHDRBS1). Description: compounds binding KHDRBS1 protein – biochemical, small-molecule microarray, 635 nm fluorescence, primary screen (AID 1125).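 Note: score merges 667 nm channel intensity with signal to noise over triplicate slides.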 The following applies: higher = more signal.
For test [9], the system named is Chordin-like protein 2 (CHRDL2). The test can be described thus: compounds binding chordin-like 2 – biochemical, small-molecule microarray, 635 nm fluorescence, primary screen (AID 1126).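 Note: printed compound slides probed with Chrdl2 protein at 4 µg/mL for 1 h at 4 C; score merges 667 nm emission intensity with signal to noise over three replicate slides.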 The following applies: fluorescence 635 nm, higher = more signal.
Test [10] deals with Concanavalin-A (Canavalia ensiformis) (UniProt P02866). Description: compounds binding concanavalin A lectin – biochemical, small-molecule microarray, Alexa647 label, 635 nm, artefact control for SMM control protein annotation, primary screen (AID 1127).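 Note: z combines 667 nm emission intensity with signal-to-noise across three replicate slides.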 The following applies: ConA-A647 binding fluorescence, higher = more signal.
Sequence of Concanavalin-A (Canavalia ensiformis) (P02866 whole entry, looked up): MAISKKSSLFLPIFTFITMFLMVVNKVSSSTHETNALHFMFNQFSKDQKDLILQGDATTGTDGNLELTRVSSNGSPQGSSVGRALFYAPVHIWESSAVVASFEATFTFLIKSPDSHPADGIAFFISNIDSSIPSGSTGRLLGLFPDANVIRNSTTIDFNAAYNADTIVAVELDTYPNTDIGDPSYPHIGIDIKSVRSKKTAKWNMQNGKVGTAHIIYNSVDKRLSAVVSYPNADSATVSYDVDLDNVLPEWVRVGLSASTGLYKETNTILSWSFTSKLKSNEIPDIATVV

The structures appear in SMILES notation. Active and inactive are the calls of the source.

Sequence of Albumin (Bos taurus) (P02769 whole entry, looked up): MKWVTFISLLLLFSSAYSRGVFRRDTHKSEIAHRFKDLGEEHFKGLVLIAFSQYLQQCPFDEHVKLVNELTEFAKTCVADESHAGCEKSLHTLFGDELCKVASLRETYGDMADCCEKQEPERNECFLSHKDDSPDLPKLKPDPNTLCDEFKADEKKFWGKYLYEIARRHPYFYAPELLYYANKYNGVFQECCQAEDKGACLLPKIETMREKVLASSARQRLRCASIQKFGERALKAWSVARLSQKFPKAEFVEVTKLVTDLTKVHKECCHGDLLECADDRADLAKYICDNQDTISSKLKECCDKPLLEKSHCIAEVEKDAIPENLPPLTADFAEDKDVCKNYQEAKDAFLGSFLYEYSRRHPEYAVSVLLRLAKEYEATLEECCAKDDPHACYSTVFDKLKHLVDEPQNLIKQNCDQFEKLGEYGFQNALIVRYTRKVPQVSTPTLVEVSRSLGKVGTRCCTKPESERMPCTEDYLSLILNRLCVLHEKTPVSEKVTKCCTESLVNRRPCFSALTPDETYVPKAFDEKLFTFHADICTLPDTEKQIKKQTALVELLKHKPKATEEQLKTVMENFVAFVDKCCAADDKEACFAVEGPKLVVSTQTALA

On to `CCOC(=O)[C@H](CC(C)C)NC(=O)CCC1CC(OC(=O)NCc2cccc3ccccc23)CC2(CCCC(COC(=O)NCCOC)O2)O1` (stereo not given in full), for which the composite z-score in [1] is 0.222; in test [3] it was 0.0306; in [4], -0.0195; in test [5], 0.431; in test [6] it was 1.02; in test [7], -0.0557. Moreover, the composite z-score in [8] was found to be 1.29; in test [9], 0.156; in [10] it was 0.782. For the same compound, in [2], the composite Z-score was -0.166 (inactive).
On to `CC(CCN1CCc2nc(-c3ccccc3)c(-c3ccccc3)cc2C1)=NOC[C@@H](O)COCc1ccco1`, for which the composite z-score in test [1] is 0.148; in test [3], 0.062; in test [4], -0.153; in test [5], 0.0111; in test [6] it was 0.197; in [7], -0.202. Moreover, the figures for the composite z-score in test [8], in test [9] and in test [10] were 1.08, 1.03 and 0.501, respectively. In addition, the composite Z-score in test [2] is 0.0366 (inactive).
With `CCOC(=O)NN=C1C[C@@H](O)[C@@H](O)[C@@H]2[C@@H]3C(=O)N(c4cccc(Oc5ccccc5)c4)C(=O)[C@@H]3CC[C@H]12`, the composite z-score in test [1] was 0.52; in test [3] it was 0.0462; in test [4], -0.0753; in test [5], 0.503; in test [6], 0.858; in test [7], 0.0682. Besides, the composite z-score in test [8] was 0.384; in test [9] it was 0.399; in test [10], 0.854. The composite Z-score in test [2] is -0.238 (inactive).
As for `Cc1ccc(S(=O)(=O)N[C@@H]2COC(=O)[C@@H](C)COC(=O)CC=C[C@H]2C)cc1`, the composite z-score in test [1] was -0.0824; in test [3] it was 0.135; in test [4], -0.162; in [5] it was -0.006; in [6], -0.0704; in test [7], -0.0424. Also, the values for the composite z-score in test [8], in [9] and in [10] were -0.181, 0.379 and 0.457, respectively. Further, the composite Z-score in [2] was -0.145 (inactive).
With `Cc1ccc(S(=O)(=O)N[C@H]2COC(=O)CC=C[C@@H](C)COC(=O)CC=C[C@@H]2C)cc1`, the composite z-score was -1.17 in test [1]; -0.163 in test [3]; -0.186 in test [4]; -0.41 in test [5]; -0.688 in test [6]; -0.209 in [7]. The composite z-score is 0.393 in test [8], 1.23 in test [9] and -0.351 in test [10]. Also, the composite Z-score in test [2] was -0.821 (inactive).
For `COc1cccc([C@H]2Oc3ccc(OC)cc3C(=NOC[C@@H](C)[C@H](OCc3ccccc3)C(C)C)[C@@H]2O)c1`, the composite z-score was 0.422 in test [1]; -0.162 in test [3]; -0.0512 in [4]; 0.689 in test [5]; 0.923 in [6]; 1.37 in [7]. Further, the composite z-score in [8] is 0.413; in test [9], -0.269; in test [10], 0.0788. Also, in test [2], the composite Z-score is 0.237 (inactive).
Turning to `COC(=O)[C@@H]1CC[C@H](C)[C@@H](c2ccc(C)cc2)N1C(=O)c1ccc(C=NO[C@@H]2O[C@H](COC(C)=O)[C@@H](OC(C)=O)[C@H](OC(C)=O)[C@H]2OC(C)=O)cc1`, the composite z-score in test [1] was 0.322; in test [3], -0.217; in test [4] it was -0.0596; in test [5], -0.0477; in test [6] it was 0.234; in test [7], 0.116. In addition, the composite z-score in test [8] is 1.05; in [9] it was 0.452; in test [10] it was 1.01. Further, in [2], the composite Z-score was 0.265 (inactive).
On to `CCCNC(=O)OC[C@H]1O[C@H](c2ccccc2)C=C[C@@H]1Oc1ccc(OC)cc1`, for which the composite z-score was 0.16 in test [1]; -0.15 in test [3]; -0.14 in test [4]; 0.066 in test [5]; 0.232 in test [6]; 0.0186 in test [7]. Also, the composite z-score in test [8] is -0.573; in [9], 0.062; in test [10], -0.316. Moreover, the composite Z-score in test [2] was 0.0414 (inactive).
Consider `CCOC(=O)NN=C1C[C@@H](O)[C@@H](O)[C@@H]2[C@@H]3C(=O)N(Cc4ccc5c(c4)OCO5)C(=O)[C@@H]3CC[C@H]12`, for which the composite z-score in test [1] is 0.717; in test [3], -0.0629; in test [4], -0.14; in [5], 0.347; in [6], 0.926; in test [7], -0.387. The results for the composite z-score in test [8], in test [9] and in test [10] were 0.364, -0.121 and -1.27, respectively. For the same compound, in test [2], the composite Z-score was -0.0189 (inactive).
As to `COC(=O)CC=C[C@@H](C)[C@@H](C=NO[C@H](C)c1cn([C@@H]2COC[C@H]2O)nn1)NS(=O)(=O)c1ccc(C)cc1`, the composite z-score was -0.129 in test [1]; 0.0316 in test [3]; -0.0108 in test [4]; -0.156 in test [5]; 0.0779 in [6]; 0.219 in test [7]. Besides, the composite z-score in test [8] is 0.277; in test [9] it was 0.877; in test [10] it was -0.653. Moreover, in test [2], the composite Z-score was 0.355 (inactive).
For the compound `C[C@H]1CC[C@H]2C(=O)O[C@H](COc3ccc(C(C)(C)C)cc3)CN2[C@@H]1c1ccc(Br)cc1`, the composite z-score was 0.513 in [1]; -0.0435 in test [3]; -0.123 in [4]; -0.232 in [5]; 0.263 in [6]; 0.253 in test [7]. Also, the composite z-score in test [8] is 0.421; in test [9] it was -0.0816; in test [10], 1.09. Besides, the composite Z-score in test [2] was 1.48 (inactive).
As for `CCOC(=O)[C@H](CC(C)C)NC(=O)CCC1CC(OC(=O)NCc2cccc3ccccc23)CC2(CCCC(COC(=O)NCCC(C)C)O2)O1` (stereo not given in full), the composite z-score in test [1] was 0.352; in [3] it was -0.147; in test [4] it was -0.153; in [5], 0.562; in test [6] it was 0.795; in test [7], -0.104. In addition, the figures for the composite z-score in [8], in test [9] and in [10] were -0.0361, 0.443 and 0.0178, respectively. Moreover, the composite Z-score in test [2] is -0.136 (inactive).
On to `CCCNC(=O)OC[C@H]1O[C@H](CCON=C(C)CCC(=O)OC[C@H]2O[C@H](c3ccccc3)C=C[C@@H]2Oc2ccc(OC)cc2)C=C[C@@H]1Oc1ccc(OC)cc1`, for which the composite z-score in test [1] was 0.161; in test [3], -0.0762; in test [4] it was -0.14; in test [5], -0.459; in test [6], -0.528; in test [7] it was -0.155. Further, the composite z-score was -1.25 in test [8], -0.181 in test [9] and -0.721 in test [10]. Also, in [2], the composite Z-score is -0.0662 (inactive).
On to `CON=CC[C@@H]1C=C[C@H](OC(C)=O)[C@@H](COC(C)=O)O1`, for which the composite z-score in test [1] was -0.714; in [3] it was 0.287; in [4], 0.0007; in test [5] it was 0.397; in test [6] it was 0.043; in test [7], 0.18. The values for the composite z-score in [8], in [9] and in test [10] were -0.0499, 0.679 and -0.32, respectively. Further, the composite Z-score in test [2] was 1.33 (inactive).
With `C=CC[C@@H]1C=C[C@H](ON=C[C@@H](C)[C@H](OCc2ccccc2)C(C)C)[C@@H](CO)O1`, the composite z-score in test [1] is 0.744; in test [3] it was -0.276; in test [4], -0.221; in test [5] it was -0.115; in test [6] it was 0.502; in [7], 0.103. For the same compound, the composite z-score in test [8] is 0.0186; in test [9], 0.157; in [10], -0.817. The composite Z-score in test [2] is -0.315 (inactive).
